High-throughput results from PubChem.
SMN2 splice up = enhancers of SMN2 splice variant expression. HEK293 SMN2-luciferase splicing reporter, luminescence, 30-36 h. Potency, µM (series often up to 46.1 µM), for inactives: at the top dose activity change, positive = activation, usual class: activators. 210,000 compounds, 2.8% hits. AID 1458; further: % of control where 0% means no effect; nearly all actives have a fitted effect of over 55% in size
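HEK293 cells carry an SMN2 […]–luciferase reporter in which exon 7 inclusion puts luciferase in frame. Cells were plated 10-12 h before compound addition, then incubated 30-36 h at 37C. ONE-Glo luminescence was read; sodium butyrate at 4.5 mM final served as control.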
Rab9 promoter act = activates the Rab9 promoter | Huh7 Rab9 promoter-luciferase reporter, luminescence, 24 h | Potency, µM (titrated, usually from 9.22 µM), for the others: at the top dose activation, negative = inhibition, hits mostly activators | 320,000 compounds, 2.8% hits; further: % of control where 0% means no effect; nearly all actives have a fitted effect of over 60% in size
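Promoter activation is measured as luciferase luminescence in Huh7 cells stably transfected with a Rab9 promoter–luciferase construct, following 24 h compound exposure at 37 °C and 10 min reagent incubation at ambient temperature.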
FLuc modulator = firefly luciferase modulation, counter-screen for miR-21 project; P08659; purified FLuc, Km substrates, luminescence inhibition; Potency, µM (titrated, usually from 57.5 µM), for inactives: at the top dose activity change, negative = inhibition, usual class: inhibitors; 360,000 compounds, 6.9% hits; AID 588342;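 further: plate controls were vehicle for no effect and reference inhibitor for full effect; nearly all actives have a fitted effect of over 55% in size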
Target sequence (P08659 whole entry, looked up): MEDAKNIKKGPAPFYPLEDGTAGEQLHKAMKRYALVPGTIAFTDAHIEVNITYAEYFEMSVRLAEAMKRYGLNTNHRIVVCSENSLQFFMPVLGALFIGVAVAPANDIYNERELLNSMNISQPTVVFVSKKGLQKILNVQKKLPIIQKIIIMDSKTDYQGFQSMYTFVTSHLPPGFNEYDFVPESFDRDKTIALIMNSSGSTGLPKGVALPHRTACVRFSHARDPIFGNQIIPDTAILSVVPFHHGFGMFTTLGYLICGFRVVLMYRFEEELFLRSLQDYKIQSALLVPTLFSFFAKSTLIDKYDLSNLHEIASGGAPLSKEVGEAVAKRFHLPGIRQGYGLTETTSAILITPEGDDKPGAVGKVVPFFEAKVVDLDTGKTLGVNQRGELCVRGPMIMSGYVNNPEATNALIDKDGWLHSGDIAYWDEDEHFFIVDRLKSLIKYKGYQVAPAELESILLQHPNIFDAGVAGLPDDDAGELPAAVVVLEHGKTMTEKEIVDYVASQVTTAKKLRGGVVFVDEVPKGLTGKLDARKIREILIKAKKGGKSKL
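Biochemical qHTS of compounds, final roughly 60 µM downward over six points, against 10 nM purified firefly luciferase using Km concentrations of substrates (10 uM D-luciferin, 10 uM ATP) in Tris acetate pH 7.5 buffer; luminescence output.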
NPC1 prom act = activators of NPC1 promoter | Huh7 NPC1 promoter luciferase reporter, 24 h | Potency, µM (highest dose often 9.22 µM), inactives show at the highest dose activation, actives largely listed as activators | 320,000 compounds, 2.4% hits | AID 485313; further: % of control where 0% means no effect; nearly all actives have a fitted effect of over 60% in size
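Stably transfected Huh7 (NPC1 promoter→luciferase), 1500 cells/well in Opti-MEM + 10% FBS, 2 h settle, then compound 24 h at 37 °C. Luminescence after 10 min with Amplite reagent.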
ELG1 genotox = inducers of genotoxicity in HEK293T ELG1-luciferase cells; AID 504466; HEK293T ELG1-luciferase reporter, luminescence, 16 h; 330,000 compounds, 1.3% hits; Potency, µM (top dose mostly 46 µM), inactives show at the highest dose activity change, positive = activation, actives largely listed as activators; further: % of control where 0% means no effect; nearly all actives have a fitted effect of over 60% in size
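ELG1-luciferase HEK293T cells, 2,000/well; compound pinned in; 16 hr, 37 °C, 5% CO2; ONE-Glo, 30 min RT; luminescence on CCD imager.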
* hit, by the source's call; u = inconclusive; x = not tested or not shown; [ ] = another dose, or the depositor's remark. In the library only some 7.5% were active in any assay of this set; here they are far more common. The call rests on the fitted dose curve; in most records, active means well fitted curve in the direction sought with a large enough effect; inconclusive means small, poorly fitted or top-dose-only effect, or another doubt; inactive means no such curve, though single readings can be large; an effect the other way counts as inactive or inconclusive. Potency means the concentration at half of the fitted maximal effect.

SMILES	SMN2 splice up	Rab9 promoter act	FLuc modulator	NPC1 prom act	ELG1 genotox
CCCCN(C(=O)NC(=O)Nc1nc2ccc(OC)cc2s1)S(C)(=O)=O	22.4µM*	u	23.9µM*	u	8.2µM*
O=C(Nc1ccc(-n2cnnn2)cc1)c1cn2ccccc2n1	x	1.58µM*	u	1.58µM*	u
O=C(/C=C/c1ccc(OC(F)F)cc1)Nc1cccc(S(=O)(=O)N2CCOCC2)c1	x	1.9%	4.78µM*	14.8%	-27.8%
Cc1nc(NC(=O)c2ccccc2)sc1-c1csc(Nc2ccc(C(=O)O)cc2)n1	x	u	0.477µM*	23.4%	-7.1%
CN1c2ccsc2C(=O)/C(=C\Nc2cccc(C(F)(F)F)c2)S1(=O)=O	x	-6.2%	u	-1.7%	-2.9%
Cc1ccc(OCC(=O)Nc2sc3c(c2C#N)CCC3)cc1	5.2%	u	4.78µM*	u	u
CCCCCCC[C@@H](C/C=C/CCC(=O)N(C)C/C(=C/Cl)C/C(=C\C(=O)N1CC(OC)=CC1=O)OC)OC	x	x	x	x	2.06µM*
COc1cc(F)ccc1CN1CCC(C(=O)Nc2ccc(Oc3ccccc3)nc2)CC1	x	-15.0%	-0.7%	-11.7%	-8.6%
Cc1sc2ncnc(OCc3nnc(-c4cccs4)o3)c2c1C	-16.5%	-8.4%	-9.4%	-0.9%	0.5%
Cc1ccc(Cn2ccc(NC(=O)c3noc4c3CCCC4)n2)cc1	2.7%	u	u	u	20.6µM*
CCC(C)NC(=O)CSc1c2c(nc3cc(Cl)ccc13)CCCC2 (configuration not stated)	0.1%	x	-0.2%	x	x
COc1cccc(/C=N/NC(=O)c2cc3c(OC)c(OC)ccc3[nH]2)c1OC	u	-11.5%	10.7µM*	-16.1%	3.5%
Cc1ccc(-c2csc(N3CCC(C(N)=O)CC3)n2)cc1	x	2µM*	10.7µM*	1.26µM*	8.3%
Cc1ccc(C(=O)N/N=C\C=C\c2ccccc2[N+](=O)[O-])cn1	-6.6%	7.3%	-5.8%	2.7%	-0.1%
O/N=C/c1cn(-c2ccc(Cl)cc2)nn1	24.8%	u	u	23.1%	u
O=C(CSc1nnc(-c2ccccc2Cl)o1)Nc1ccc2c(c1)OCCO2	14.1µM*	u	u	29.2%	u
Fc1ccc(N2N=C(c3cccs3)CC2c2ccccc2)cc1 (configuration not stated)	-32.5%	-0.1%	-6.2%	-0.5%	-12.9%
CCOC1=NS(=O)(=O)c2ccccc21	2.9%	-5.1%	1.9%	-0.5%	0.6%
Cc1c(NCc2nc3ccccc3[nH]2)c(=O)n(-c2ccccc2)n1C	-6.8%	3.8%	15.1µM*	-6.3%	2.0%
Cc1ccc(-n2nnnc2CNC(=O)C2CC(=O)N(c3ccccc3)C2)cc1C (configuration not stated)	x	-0.9%	0.7%	-6.9%	-0.3%
CCC[C@H]1COCCS(=O)(=O)N1Cc1ccccc1	x	2.4%	-0.8%	2.1%	1.9%
Cc1ccc(Nc2nc(C)nc3c2oc2ccccc23)cc1	x	-3.5%	-21.7%	0.8%	-5.8%
CCOc1ccc(-c2cc(CCCC(=O)NCc3cccnc3)no2)cc1	13.4%	u	10.7µM*	u	u
O=C(N/N=C/c1ccccc1[N+](=O)[O-])c1cccs1	x	2.51µM*	6.75µM*	u	u
CCOc1ccc(-c2nonc2NC(=O)COc2c(C)cc(C)cc2C)cc1OCC	0.9%	x	-4.7%	x	x
SMILES	SMN2 splice up	Rab9 promoter act	FLuc modulator	NPC1 prom act	ELG1 genotox
CCn1c(SCC(=O)Nc2cccc(F)c2)nc2c(c1=O)SC(C)C2 (configuration not stated)	-24.7%	-3.0%	0.4%	-5.8%	0.4%
O=C(COC(=O)c1ccc(Br)o1)Nc1nc2ccccc2s1	-2.3%	13.7%	-17.1%	-0.4%	0.6%
COc1cccc(OC)c1C(=O)Nc1cccc(C(=O)Nc2cccc(C(=O)O)c2)c1	x	6.6%	9.53µM*	7.3%	-1.5%
COC(=O)c1cccc(-n2c(C)cc(C=O)c2C)c1	-7.6%	-3.4%	-0.6%	-1.1%	-2.1%
COC(=O)c1ccc(/C(O)=C(\C#N)c2nc3ccccc3s2)cc1	x	3.16µM*	7.57µM*	2.82µM*	3.3%
S=C(c1ccc(-c2cc(Cl)ccc2Cl)o1)N1CCOCC1	-16.4%	-3.5%	u	1.1%	0.5%
C/C(=N\Nc1cccc2cccnc12)c1ccc[nH]1	11.2µM*	1.41µM*	1.07µM*	u	3.6%
COc1ccc(C2NC(=O)N(C)C3=C2C(=O)N(c2ccc(C)cc2)C3)cc1 (configuration not stated)	-5.3%	x	-6.0%	x	x
Cc1ccc(-c2nc3c(c(=O)c4ccccc4n3C)c(=O)n2-c2ccccc2)cc1	-12.9%	-0.2%	-3.1%	-0.1%	2.0%
COc1cccc(CCNC(=O)c2ccc(Cn3c(SCc4ccccc4)nc4cccnc43)cc2)c1	-16.8%	x	9.53µM*	x	x
COc1ccccc1-c1ccc(SCc2ccccc2F)nn1	27.6%	u	13.5µM*	27.3%	18.2%
O=C(Nc1sc2c(c1C(=O)O)CCCCC2)c1cccs1	u	4.47µM*	2.69µM*	u	6.7%
COc1ccc(CCC(=O)Nc2nnc(C(F)(F)F)s2)cc1	x	5.6%	-2.8%	-1.5%	-0.7%
CCN(Cc1ccccc1)C(=O)c1ccc(NC(=O)c2ccc(OC)cc2)cc1	x	-7.7%	-9.6%	-2.8%	-13.1%
Cc1cc(N/N=C/c2ccccc2O)c2ccccc2n1	x	-4.0%	15.1µM*	3.8%	10.8%
N#CCN1C(=O)C(=O)N(Cc2cccc(Cl)c2)C1=O	x	2.8%	-1.7%	-4.3%	1.0%
COc1cc(OC)cc(C(=O)Nc2cccc(-c3cn4cccnc4n3)c2)c1	x	x	-16.8%	x	x
Cc1ccc(C(=O)Nc2sc3c(c2C(=O)O)CCCC3)o1	x	u	12µM*	u	4.1%
O=C(NCc1cccnc1)C(=O)NCC1CCCO1 (configuration not stated)	x	-2.5%	-0.4%	1.9%	0.5%
Cc1c(OCc2ccc(C(=O)O)o2)ccc2c3c(c(=O)oc12)CCC3	12.0%	1.9%	19µM*	-1.5%	u
CC1(C)CC(=O)c2cnc(N3CCc4ccccc43)nc2C1	x	3.55µM*	2.13µM*	2.82µM*	u
Cc1cc(C)c2c(N)c(C(=O)Nc3ccc(F)cc3)sc2n1	x	0.501µM*	1.51µM*	0.708µM*	u
CCOC(=O)c1sc2nc3n(c(=O)c2c1C)CCC3	-8.5%	14.8%	u	0.6%	10.9%
CCC(=O)Nc1ccc(-c2csc(C)n2)cc1	u	u	23.9µM*	u	u
CCOC(=O)N1CCC(NC(=O)c2ccc3c(c2)N(Cc2cc(C)ccc2C)C(=O)c2ccccc2S3(=O)=O)CC1	5.1%	x	-0.4%	x	x
Cc1ccc(NC(=O)c2ccc(CNc3c(N4CCOCC4)c(=O)c3=O)cc2)cc1	-14.1%	3.3%	15.1µM*	0.5%	0.8%
O=C(Nc1ncc([N+](=O)[O-])s1)c1ccco1	x	1.12µM*	10.7µM*	1.58µM*	2.59µM*
O=C(Cc1nc2ccccc2[nH]c1=O)c1ccccc1	11.2µM*	1.41µM*	3.38µM*	3.16µM*	u
COc1ccc(C(=O)Nc2ccc(Cl)cn2)cc1S(=O)(=O)N1CCCC1	x	-2.4%	-8.2%	-1.2%	-3.5%
O=C(Nc1ccc2c(c1)OCCO2)C1CCN(c2ncccn2)CC1	24.0%	27.8%	15.1µM*	8.4%	u
